Sampled rows, rich in hits. Any-hit rate of the full collection: about 18%.
LDHA inh: inhibitors of human lactate dehydrogenase A; hit rate 0.15% among 480,000; activity change, % (values are at about 110 or 230 µM); P00338; purified LDHA, NADH/diaphorase-resazurin fluorescence; hits give low values; in the data active means activity change below about -30%; inconclusive means mostly about -25% to -30%;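 further: plate controls were DMSO wells for no effect and wells without enzyme for full effect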
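Human LDH5 at 2 nM final in Tris HCl pH 7.4 with 0.06 mM NADH and 0.2 mM pyruvate, reacted 5 minutes at room temperature. Remaining NADH coupled via diaphorase/resazurin; resorufin fluorescence read at 0 and 20 minutes, normalized to enzyme-free and DMSO wells.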
RORg inh: ROR gamma (mouse) transcription inhibition; Drosophila S2 Gal4-RORgamma UAS-luciferase reporter, 20 h; P51450; hit rate 5.4% among 310,000; Potency, µM (highest dose often 53.6 µM), for the others: at the highest dose activity change, negative = inhibition, most hits filed as inhibitors; further: potency means the concentration at half of the fitted maximal effect; nearly all actives have a fitted effect of over 60% in size
Target sequence (P51450 whole entry, looked up, the tested form may be a part): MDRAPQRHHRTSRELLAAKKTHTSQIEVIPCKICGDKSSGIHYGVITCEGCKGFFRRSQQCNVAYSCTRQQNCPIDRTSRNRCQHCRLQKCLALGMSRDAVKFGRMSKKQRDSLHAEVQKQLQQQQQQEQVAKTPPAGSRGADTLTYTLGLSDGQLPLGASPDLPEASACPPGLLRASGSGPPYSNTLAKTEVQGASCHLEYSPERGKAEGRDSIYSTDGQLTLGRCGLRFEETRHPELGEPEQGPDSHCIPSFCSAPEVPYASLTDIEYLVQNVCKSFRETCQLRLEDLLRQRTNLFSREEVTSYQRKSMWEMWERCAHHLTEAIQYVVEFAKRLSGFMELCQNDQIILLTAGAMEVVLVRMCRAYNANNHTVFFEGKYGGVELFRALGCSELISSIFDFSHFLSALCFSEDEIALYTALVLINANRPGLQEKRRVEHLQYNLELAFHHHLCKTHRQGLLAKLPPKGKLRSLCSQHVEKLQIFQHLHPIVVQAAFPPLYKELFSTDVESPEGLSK
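Stably transfected Drosophila Schneider cells are the test system, with ROR gamma fused to Gal4 and luciferase under UAS control; luminescence is read after 20 hr of 700 uM copper sulfate induction at ambient temperature.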
TDP1 cell CPT: DT40-hTDP1 cell growth loss with CPT | AID 686979 | hit rate 12% among 420,000 | Potency, µM (titrated, usually from 46.2 µM), for inactives: at the top dose activity change, negative = growth inhibition, hits mostly inhibitors | chicken DT40 Tdp1-/-;hTDP1 cells + 20 nM CPT, ATP luminescence, 48 h; further: potency means the concentration at half of the fitted maximal effect; nearly all actives have a fitted effect of over 55% in size
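Cell growth measured by CellTiter-Glo luminescence after a minimum 48 h, 37 C compound exposure with 20 nM CPT in Tdp1-knockout DT40 cells stably expressing hTDP1, seeded 400/well; qHTS titration format.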
IL1B secr inh: blocks inflammasome-driven IL-1 beta release | hit rate 4.7% among 360,000 | THP-1 LPS/ATP IL-1B secretion, AlphaLISA, 16 h; hits give low values | activity change, % at 57.5 µM; in the data active means activity change below about -50%; inconclusive means mostly about -30% to -49%
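Secreted IL-1B measured by AlphaLISA bead assay after 16 h compound exposure of THP-1 cells; compounds (final up to 57.5 uM) added 1 h before LPS (250 ng/mL) and ATP (1.25 mM) stimulation; lower signal means less secretion.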
TDP1 cell noCPT: qHTS for Inhibitors of human tyrosyl-DNA phosphodiesterase 1 (TDP1): qHTS in cells in absence of CPT | hit rate 15% among 420,000 | DT40 Tdp1-/- hTDP1 cells, no CPT, ATP luminescence, 48 h | Potency, µM (titrated, usually from 46.2 µM), without a hit: at the top dose activity change, negative = growth inhibition, usual class: inhibitors | AID 686978, 2013; further: potency means the concentration at half of the fitted maximal effect; nearly all actives have a fitted effect of over 55% in size
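Compound effects on proliferation are scored in DT40 Tdp1-/-;hTDP1 cells in the absence of CPT. ATP levels (CellTiter-Glo luminescence) are recorded after a ≥48 hr, 37 °C incubation.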
Gal4-VP16 FLuc: inhibits Gal4-VP16 luciferase reporter, ROR gamma counter-screen | Potency, µM (titrated, usually from 53.6 µM), for the others: at the highest dose activity, negative = inhibition, hits mostly inhibitors | Drosophila S2 Gal4-VP16 UAS-luciferase, luminescence, 20 h | AID 2546 | hit rate 3.5% among 310,000;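 further: Gal4-VP16 expression switched on by copper sulfate through the metallothionein promoter; potency means the concentration at half of the fitted maximal effect; nearly all actives have a fitted effect of over 50% in size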
Active calls of the source: *; ? = inconclusive; / = not tested or not shown; [ ] = dose if it differs, or a comment. Unless noted, the call rests on the fitted dose curve; in most records, active means well fitted curve in the direction sought with a large enough effect; inconclusive means small, poorly fitted or top-dose-only effect, or another doubt; inactive means no such curve, though single readings can be large; an effect the other way counts as inactive or inconclusive. Unless noted, on the % scale 0 is the no-effect control and ±100 the full control effect.

SMILES | LDHA inh | RORg inh | TDP1 cell CPT | IL1B secr inh | TDP1 cell noCPT | Gal4-VP16 FLuc
N#C/C(C(=O)COC(=O)c1ccc(-c2ccccc2)cc1)=C(/c1ccc(F)cc1)N1CCOCC1 | 15.8 | / | / | / | / | /
COCCOC(=O)c1[nH]c2c(c1C)C(=O)C(C(=O)OC)C(C)C2 (stereo unspecified) | 7.6 | -16.5% | 5.1% | -5.0 | -2.4% | 6.8%
CCOC(=O)c1cc(-c2ccccc2)sc1NC(=O)C(C)OC(=O)c1ccncc1 (stereo unspecified) | -3.1 | -9.1% | 23.1µM* | -14.8 | 18.4µM* | -18.6%
Cn1c(=O)c2c(ncn2CCCNC2=NCCC2)n(C)c1=O | -0.5 | / | / | / | / | /
CC1CCN(C(=O)Nc2ccc3nsnc3c2)CC1 | 20.7 | 1.0% | -0.5% | -5.9 | -21.1% | -10.4%
O=C1Nc2ccc(Br)cc2C1=Nc1cccnc1 | 20.0 | -2.5% | 11.6µM* | 32.9 | 8.2µM* | 1.1%
CCCOc1ccc(-c2nc(N3CCN(CC)CC3)c3ccccc3n2)cc1 | 1.7 | -8.8% | ? | -56.7* | 29.1µM* | -1.6%
CCc1n[nH]c(=S)n1/N=C/c1c(O)ccc2ccccc12 | 7.1 | ? | 8.8% | 6.0 | 0.1% | 20µM*
CC1CCN(S(=O)(=O)c2ccc3nc(-c4cccnc4)cc(C(=O)NCCCOC(C)C)c3c2)CC1 | -1.8 | / | 4.0% | / | 10.5% | /
O=C(COC(=O)/C=C/c1cccc([N+](=O)[O-])c1)Nc1ccc(Cl)cn1 | -6.0 | / | 2.1% | 3.2 | 9.6% | /
O=C1NC(c2ccccc2)=C(c2nc3ccccc3s2)C(c2ccc(F)cc2)N1 (stereo unspecified) | 3.5 | 33.1% | ? | -75.3* | ? | ?
COc1cccc(C(=O)NC2CC3CCCC(C2)N3CC(=O)Nc2ccccc2C(F)(F)F)c1 (stereo unspecified) | -3.0 | 130.3% | ? | -16.0 | 16.4µM* | -17.2%
O=C(CSc1nnnn1C1CC1)c1ccc(-c2ccccc2)cc1 | 8.8 | / | / | / | / | /
O=C(CC1N=C2c3ccccc3N=C(SCc3ccc(F)cc3)N2C1=O)NC1CCCCC1 (stereo unspecified) | -3.3 | / | ? | / | 16.4µM* | /
Cc1ccc(C(=O)NCCn2c(C)cc3ccccc32)cc1 | -11.0 | / | / | / | / | /
C#Cc1ccc(NC(=O)C2(C)CCN2C(=O)C2(c3ccccc3)CC2)cc1 (stereo unspecified) | -3.4 | / | ? | -21.3 | ? | /
CCOC(=O)c1c(C)oc2c(Cl)cc(NS(=O)(=O)c3ccc(Cl)c(C)c3)cc12 | 3.6 | / | ? | / | 25.9µM* | /
O=C(Cn1c(=O)oc2ccccc21)Nc1ccc(Cl)cc1Cl | -2.4 | 0.9% | -21.3% | 5.1 | 9.8% | -0.9%
Fc1ccc(-c2ccn[nH]2)cc1 | -0.4 | / | / | / | / | /
CCC(C)Nc1nc(N)c([N+](=O)[O-])c(N2CCCCCC2)n1 (stereo unspecified) | -2.3 | 42.7% | ? | ? | 2.59µM* | 3.4%
CC(C)N(C1=N/C(=C\c2ccco2)C(=O)N1c1ccccc1)C(C)C | -2.3 | -21.1% | 13µM* | 14.1 | ? | 14.4%
COc1ccc(-c2onc(C)c2-c2ccc(OC)c(OC)c2)c(O)c1 | 4.7 | / | / | / | / | /
Cc1ccc(CN2CCc3c(OCc4ccc(F)cc4)cccc3C2=O)cc1 | -3.3 | ? | ? | -62.2* | ? | ?
Fc1ccc(Nc2nc(N3CCOCC3)c3ccccc3n2)cc1 | -0.7 | 3.0% | ? | -78.0* | 23.1µM* | -0.2%
COc1ccc(-c2c[n+]3c(n2-c2ccccc2)SCC3)cc1 | -2.9 | 20.7% | 8.2µM* | -5.6 | 4.61µM* | -16.1%
SMILES | LDHA inh | RORg inh | TDP1 cell CPT | IL1B secr inh | TDP1 cell noCPT | Gal4-VP16 FLuc
CCN(C(=O)CC12CC3CC(CC(O)(C3)C1)C2)c1ccccc1 | 0.0 | / | / | / | / | /
Cc1c(C(=O)N(Cc2nnc(-c3ccccc3Cl)o2)C2CC2)oc2ccccc12 | -1.4 | / | 16.4µM* | 21.3 | ? | /
O=C(NC1CCCCC1)c1cc(Sc2ccc(Cl)cc2)nc2ccccc12 | 1.3 | / | / | / | / | /
Cc1cc(NC(=O)CN2CCN(C(=O)c3c(F)cccc3F)CC2)no1 | 0.6 | / | / | / | / | /
CCOC(=O)CCS(=O)(=O)c1nc(-c2ccccc2)cc(C(F)(F)F)n1 | -0.1 | 24.2% | 0.411µM* | -98.8* | 0.651µM* | ?
CN(CC(=O)Nc1ccccc1C(F)(F)F)C(=O)Cc1ccc2ccccc2c1 | -11.4 | / | / | / | / | /
c1n[nH]cc1C12CC3CC(CC(C3)C1)C2 | 9.0 | / | / | / | / | /
CCc1ccc(OCC(=O)Nc2onc3c2CC(C)CC3)cc1 (stereo unspecified) | 12.9 | / | / | / | / | /
Cc1sc(NC(=O)CC2(CC(=O)O)CCCCC2)c(C(N)=O)c1-c1ccccc1 | 8.8 | / | / | / | / | /
CCOC(=O)c1sc(NC(=O)CCN2CCCCCC2)c(C(=O)OCC)c1C | 5.0 | 11.2µM* | ? | -99.0* | ? | ?
COC(=O)c1ccc(NC(=S)NCCc2ccccc2)cc1 | -5.0 | ? | ? | 83.3 | ? | -2.8%
COc1ccc(S(=O)(=O)c2cn(CC(=O)Nc3ccc(C)c(F)c3)c3nc(C)ccc3c2=O)cc1 | 1.3 | / | / | / | / | /
COc1ccc(CNC(=S)Nc2ccccc2Cl)cc1 | -10.3 | 17.8µM* | -12.2% | 0.0 | -12.1% | ?
CCC(C)C(C(=O)NCc1ccc(C(=O)OC)cc1)c1ccccc1 (stereo unspecified) | 9.1 | / | / | / | / | /
CCCS(=O)(=O)c1c(S(=O)(=O)CCC)c2c(C)cccn2c1C(=O)OC | -5.8 | 13.2% | 13µM* | -4.6 | 12.6µM* | -2.2%
COc1cccc(/C=N/NC(=O)CNC(=O)c2cccnc2)c1O | 21.1 | 17.8µM* | -102.7% | 127.5 | 7.31µM* | -23.8%
O=C(NCCN1C(=O)S/C(=C/c2cccnc2)C1=O)c1cccs1 | 3.6 | / | ? | ? | ? | /
Oc1ccc(NCc2ccccc2OCc2ccccc2F)cc1 | 28.4 | 12.6µM* | 18.4µM* | -6.0 | 16.4µM* | 15.8µM*
COc1cc(Nc2ncc3c(n2)CCN(Cc2cc(F)cc(F)c2)C3)cc(OC)c1 | -5.0 | / | 4.61µM* | / | 3.66µM* | /
CCCCCc1cc(=O)oc2c(C(CCN3CCCCC3)c3ccc(OC)cc3)c(OC)cc(OC)c12 (stereo unspecified) | -11.9 | ? | ? | ? | 16.4µM* | ?
O=C(Nc1nnc(-c2ccc3c(c2)CCCC3)o1)C1CCCCC1 | -6.5 | ? | 14.6µM* | -1.8 | ? | -1.6%
N#CC1(NC(=O)COC(=O)c2nn(Cc3ccccc3)c(=O)c3ccccc23)CCCCC1 | 3.3 | / | / | / | / | /
